High-throughput results as filed in PubChem BioAssay.
Tau fibril FP = qHTS for Inhibitors of Tau Fibril Formation, Fluorescence Polarization; 0.39% of 280,000 active; K18 P301L tau heparin fibrillization, Alexa594 FP, 6 h; Potency, µM (top dose mostly 57.7 µM), actives largely listed as inhibitors; note: nearly all actives have a fitted effect of over 55% in size
Target sequence (P10636 561-689 P618L limits assumed): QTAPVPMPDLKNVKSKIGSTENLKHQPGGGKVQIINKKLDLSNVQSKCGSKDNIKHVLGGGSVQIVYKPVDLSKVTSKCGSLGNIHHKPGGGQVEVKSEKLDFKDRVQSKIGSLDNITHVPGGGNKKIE
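Recombinant K18 P301L […], labeled with Alexa 594 at 0.24 uM over 15 uM unlabeled; heparin inducer 20 uM final; 37 C, 6 hr; FP endpoint.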
GoLoco inh red = qHTS Assay for Inhibitors of RGS12 GoLoco Motif Activity (Red Fluorophore) | Guanine nucleotide-binding protein G(i) subunit alpha-1 (Homo sapiens), P63096 | Potency, µM (titrated, usually from 61.6 µM), hits mostly inhibitors | 0.44% of 230,000 active | Gai1:RGS12 GoLoco peptide FP, rhodamine, 10 min; active = well fitted inhibition curve with a large enough effect, not every such curve was filed as active; inactive = no such curve, though single readings can be large or run the other way; note: nearly all actives have a fitted effect of over 30% in size
Target sequence (P63096 whole entry, looked up): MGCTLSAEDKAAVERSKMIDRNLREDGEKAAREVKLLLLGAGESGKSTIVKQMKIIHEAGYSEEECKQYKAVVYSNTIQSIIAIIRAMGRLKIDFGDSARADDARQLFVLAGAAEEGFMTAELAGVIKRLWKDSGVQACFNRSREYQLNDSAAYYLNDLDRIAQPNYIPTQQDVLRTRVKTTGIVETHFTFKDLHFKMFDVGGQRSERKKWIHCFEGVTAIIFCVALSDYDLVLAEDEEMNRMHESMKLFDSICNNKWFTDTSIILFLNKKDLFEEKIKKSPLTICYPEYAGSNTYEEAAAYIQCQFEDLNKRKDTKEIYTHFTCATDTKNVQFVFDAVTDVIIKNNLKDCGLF
TR SRC2 fluor cs = Total Fluorescence Counterscreen for Inhibitors of the Interaction of Thyroid Hormone Receptor and Steroid Receptor Coregulator 2; TRb/SRC2 Texas Red total fluorescence interference; Potency, µM (series often up to 106 µM); 0.29% of 280,000 active; active = well fitted curve in either direction with a large enough effect; inconclusive = small, poorly fitted or top-dose-only effect
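Human TRb ligand-binding domain at 0.6 uM with 20 nM Texas Red SRC2 peptide in Tris buffer containing 1 uM T3 and 5% DMSO, incubated with compound 5 h at ambient temperature. Total fluorescence (555/632 nm) calculated as parallel + 2 × perpendicular.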
TRb SRC2 PPI = qHTS for Inhibitors of the Interaction of Thyroid Hormone Receptor and Steroid Receptor Coregulator 2; Potency, µM (series often up to 106 µM), most hits filed as inhibitors; Thyroid hormone receptor beta (Homo sapiens), P10828; TRbeta-SRC2 peptide binding, fluorescence polarization; receptor liganded with 1 µM T3; 0.065% of 280,000 active; note: nearly all actives have a fitted effect of over 50% in size
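TRb LBD 0.6 uM + Texas Red SRC2 peptide 20 nM, 1 uM T3, Tris buffer w/ 5% DMSO; compound pinned, 5 h RT; FP read ex 555/em 632; normalized to unbound and bound controls.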
Tau ThT inhib = qHTS for Inhibitors of Tau Fibril Formation, Thioflavin T Binding. Microtubule-associated protein tau (Homo sapiens), P10636. recombinant tau K18 P301L, heparin-induced fibrillization, ThT fluorescence. Potency, µM (titrated, usually from 57.4 µM), usual class: inhibitors. 2.1% of 270,000 active. AID 1460, 2008; note: nearly all actives have a fitted effect of over 55% in size
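Fibril formation assay: tau K18 P301L at 15 uM with trace Alexa 594 label, heparin inducer 20 uM, pH 7 sodium acetate buffer, 37 C for 6 hr; endpoint ThT signal.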
Tau fluor cs = Counterscreen qHTS for Inhibitors of Tau Fibril Formation, Fluorescence Polarization. Potency, µM (series often up to 57.7 µM). AID 1463, 2008. tau K18 P301L (four-repeat tau fragment) Alexa594 fluorescence, heparin fibrillization. 0.93% of 280,000 active; note: nearly all actives have a fitted effect of over 55% in size
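Human K18 P301L tau (15 uM unlabeled plus 0.24 uM Alexa 594-labeled, final) in 100 mM sodium acetate pH 7 was mixed with compound and 20 uM heparin and incubated 6 hr at 37 C.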
Numbers stand for hits; . = inactive; ? = inconclusive; / = no result given; [ ] = dose if it differs, or a comment. Rows were chosen to be rich in hits. Some 3.1% of all compounds tested hit in one or more screens of this group. Unless noted, calls come from the whole dose curve; as a rule, active = well fitted curve in the direction sought with a large enough effect; inconclusive = small, poorly fitted or top-dose-only effect, or another doubt; inactive = no such curve, though single readings can be large; an effect the other way counts as inactive or inconclusive.

SMILES	Tau fibril FP	GoLoco inh red	TR SRC2 fluor cs	TRb SRC2 PPI	Tau ThT inhib	Tau fluor cs
O=C(Nc1cccc(Cl)c1)Nc1ccc2c(c1)OCO2	.	.	.	.	?	14.1µM[quencher]
Cc1oc2ccc(O)c(CN(C)Cc3ccccc3)c2c1C(=O)Nc1ccccc1	.	/	.	.	.	?
CC(=O)Nc1ccc(-n2c(CCC(=O)O)ccc2-c2ccc(C)cc2)cc1	.	/	.	.	?	.
CC(=O)NNC(=O)c1sc(=S)n2c1[nH]c(=O)c1sccc12	.	.	.	.	?	.
CC(C)(C)c1ccc(NC(=O)CSc2nnc(-c3n[nH]c4ccccc34)o2)cc1	31.6µM	.	?	.	.	?
COc1cccc(-n2c(N)c(-c3nc4ccccc4[nH]3)sc2=S)c1	.	.	.	.	7.94µM	15.8µM[quencher]
O=C1/C(=C/c2ccccn2)SC(=S)N1CCc1ccccc1	.	.	.	.	.	.
Cc1cc2c(=O)[nH]cnc2s1	.	.	.	.	.	.
Cc1ccc(/C=C2\SC(=S)N(/N=C/c3cc([N+](=O)[O-])ccc3O)C2=O)o1	?	.	.	.	18µM	?
O=C(Nc1noc2ccccc12)c1c(F)cccc1F	.	/	.	.	.	.
COc1ccc(OC)c(Cc2nnc(CCC(=O)N3CCCCCC3)o2)c1	?	.	.	.	.	.
Cc1nc2cc(-c3ccsc3-n3c(C)ccc3C)[nH]n2c(=O)c1Cl	?	.	44.7µM[quencher]	.	14.1µM	?
Cc1c(NC(=S)N/N=C/c2cc([N+](=O)[O-])ccc2O)c(=O)n(-c2ccccc2)n1C	.	.	.	.	32µM	.
Cc1cccc(C2C3=C(Nc4[nH]n(-c5ccccc5)c(=O)c42)c2ccccc2C3=O)c1 (stereo not drawn)	.	.	.	.	16µM	?
CCN(CC)c1ccc(C=C2C(=O)OC(c3ccccc3)OC2=O)cc1 (stereo not drawn)	.	.	.	.	.	.
CCOc1ccc2nc(N3CCCC(C(=O)NCCc4ccc(SC)cc4)C3)sc2c1 (stereo not drawn)	.	/	40µM[quencher]	.	.	?
CCNC(=O)CCC(N)C(=O)O (stereo not drawn)	.	.	.	.	.	.
COc1ccc(Br)cc1C1Sc2ccccc2NC2=C1C(=O)c1ccccc12 (stereo not drawn)	.	/	.	.	?	?
COc1cccc(C(=O)N2CCN=C2SC)c1	.	.	.	.	.	.
Cn1c(=O)c(NC2CCCCC2)c2c3c(cccc31)C(=O)c1ccccc1-2	.	0.794µM	.	.	.	?
Cc1cc(C)c2c(c1)/C(=C/C(=O)c1ccc(Br)s1)C(=O)N2	.	.	.	.	28.2µM	20µM[quencher]
O=C(CCc1ccc(S(=O)(=O)NCCc2ccccc2)cc1)Nc1ccc2c(c1)OCO2	?	.	.	.	?	?
COc1ccc(-c2cc(=O)n(-c3ccc([N+](=O)[O-])cc3)[nH]2)cc1	.	.	.	.	11µM	?
O=C1c2cccc3cccc(c23)C(=O)N1OS(=O)(=O)c1ccc(Cl)cc1	.	.	.	.	.	.
CC(=O)c1cc(NC(=O)c2ccccc2)c(=O)oc1C	?	.	.	.	28.2µM	.
SMILES	Tau fibril FP	GoLoco inh red	TR SRC2 fluor cs	TRb SRC2 PPI	Tau ThT inhib	Tau fluor cs
CCCNC(=O)c1ccc(SCC(=O)N(CC)CC)c([N+](=O)[O-])c1	.	.	.	.	.	.
Cc1cc[n+]2cc(-c3cccc([N+](=O)[O-])c3)c(-c3cccc([N+](=O)[O-])c3)cc2c1	.	.	.	.	?	.
CCOC(=O)c1c(C)[nH]c(C2=NNC(=Nc3ccc(OCC)cc3)SC2)c1C	?	.	.	.	14µM	?
Cc1ccc(OCC(=O)NNc2c3ccccc3nc3ccccc23)cc1	.	.	.	.	12.6µM	14.1µM[quencher]
Cc1ccccc1NS(=O)(=O)c1ccc2[nH]cc(C(=O)N3CCCCC3)c(=O)c2c1	.	/	.	.	.	.
CCN(CC)c1ccc(/C=C2/SC(=O)N(C(C)C)C2=O)o1	.	.	.	.	18µM	.
CCCCn1c(N)c(Br)c(=O)[nH]c1=O	.	.	.	.	?	.
Cc1ccc(CN2CCSc3ccc(C(=O)Nc4ccc(Cl)cc4)cc32)cc1	.	/	.	.	?	?
COc1ccc(NC(=O)O/N=C2/CCCc3ccc(OC)cc32)cc1	?	/	.	.	14µM	?
C/C(=N\NC(=O)OC(C)(C)C)c1ccccc1Br	.	.	.	.	.	.
O=[N+]([O-])c1ccc(N2CCC(=NOCc3ccc(Cl)cc3)CC2)cc1	.	.	.	.	?	.
COc1ccc(Br)cc1CNc1ccc(O)cc1	25µM	20µM	?	8.9µM	13µM	?
O=[N+]([O-])c1cc(C(F)(F)F)ccc1NCCc1c[nH]c2ccc(O)cc12	.	.	.	.	18µM	28µM[quencher]
CCN(CC)S(=O)(=O)c1ccc(C(=O)NCc2ccc3c(c2)cc(C)n3C)cc1	.	.	44.7µM[fluorescent]	39.8µM	.	.
O=C1C(Cl)=C(NS(=O)(=O)c2ccc([N+](=O)[O-])cc2)C(=O)c2ccccc21	8.9µM	.	.	.	2µM	2.5µM[quencher]
CC1=CC(=Nc2c(C)n(C)n(-c3ccccc3)c2=O)C=CC1=O	10µM	.	.	?	3.2µM	?
Cc1cc(NC(=O)c2sc(Nc3cccc(C(F)(F)F)c3)nc2N)no1	?	.	.	.	11µM	18µM[quencher]
Brc1ccc(CSc2nnc(Cc3c[nH]c4ccccc34)o2)cc1	.	.	.	.	?	14µM[quencher]
N#Cc1nc(COc2ccc(F)cc2)oc1NCCN1CCOCC1	.	.	.	.	.	.
Nc1cc2nn(-c3ccccc3)nc2cc1Cl	?	.	.	.	3.5µM	?
O=C(COC(=O)c1cc(S(=O)(=O)N2CCc3ccccc3C2)ccc1Cl)NCc1ccco1	?	.	.	.	32µM	?
COc1ccc(/C(N)=N/OC(=O)Cc2ccc(C)cc2)cc1	.	.	.	.	.	.
CCc1ccc(S(=O)(=O)ON2C(=O)c3ccccc3C2=O)cc1	?	.	.	.	16µM	.
COc1ccc(N(C(=O)CNS(=O)(=O)c2ccccc2)C(C(=O)NCc2ccco2)C(C)C)cc1 (stereo not drawn)	.	.	.	.	.	.
